{
  "source": "PubChem BioAssay (NCATS)",
  "note": "Inconclusive results are not listed. A call without a number means that no potency is given here. The source made the active and inactive calls. Calls follow the shape of the dose curve; as a rule, active = well fitted inhibition curve with a large enough effect; inconclusive = small, poorly fitted or top-dose-only effect; inactive = no such curve, though single readings can be large or run the other way. Potency is read from the fitted curve at half-maximal effect.",
  "data": [
    {"target": "Tyrosine-protein kinase Yes (Homo sapiens) (UniProt P07947)", "sequence (P07947 whole entry, looked up)": "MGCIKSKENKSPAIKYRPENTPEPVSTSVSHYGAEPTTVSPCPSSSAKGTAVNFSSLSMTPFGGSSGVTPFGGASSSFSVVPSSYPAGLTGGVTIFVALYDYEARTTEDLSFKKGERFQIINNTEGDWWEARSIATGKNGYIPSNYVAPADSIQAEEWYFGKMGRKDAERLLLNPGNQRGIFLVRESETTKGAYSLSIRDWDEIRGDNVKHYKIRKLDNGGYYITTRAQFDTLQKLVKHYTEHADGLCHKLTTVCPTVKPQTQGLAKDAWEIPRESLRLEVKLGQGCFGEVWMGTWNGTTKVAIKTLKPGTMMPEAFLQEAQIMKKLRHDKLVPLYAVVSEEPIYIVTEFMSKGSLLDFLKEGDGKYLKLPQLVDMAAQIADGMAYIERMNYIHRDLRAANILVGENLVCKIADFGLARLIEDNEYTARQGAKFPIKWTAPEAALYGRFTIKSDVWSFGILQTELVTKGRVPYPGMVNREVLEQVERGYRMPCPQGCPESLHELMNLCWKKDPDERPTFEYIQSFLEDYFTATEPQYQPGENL", "assay": "qHTS for small molecule inhibitors of Yes1 kinase: Primary Screen (AID 686947); also: nearly all actives have a fitted effect of over 60% in size", "conditions": "Yes1 kinase biochemical qHTS inhibition; series mostly up to 76.9 µM", "excerpt": "The Src family of non-receptor protein tyrosine kinases contains nine members, including Yes1, Src, Fyn, Lyn, and […]. These kinases have important roles in a variety of cellular functions, such as cell proliferation, survival, and differentiation. Src, the most well characterized member of this family, has been previously identified as a proto-oncogene. […] In melanoma, it has been shown that Yes1, and not other family members, such as Src, is functionally involved in the malignant phenotype. Additionally, a recent study examining the downregulation of Yes1 by shRNA found significant effects on cell survival/growth for basal-like and Her2-positive breast cancers. Despite the potential for Yes1 to be a target for the above-described cancers, there are very few reports on the identification of potent and selective inhibitors of Yes1 kinase. Antagonists of Yes1 would further elucidate Yes1 biology and help to confirm whether Yes1 is a viable target for therapeutic intervention in a variety of cancers.\nA compound that inhibits Yes1 could be important for the treatment of various cancers in which Yes1 is highly expressed and can also be used as a tool compound to help further elucidate Yes1 biology. To that end, we have developed a sensitive HTS biochemical assay for Yes1 activity. This assay was screened against several small compound libraries to look for modulators of activity. Inhibition is the desired output for this assay.\nNIH Molecular Libraries Probe Production Centers Network [MLPCN]\nNIH Chemical Genomics Center [NCGC]\nTwo micoliter of Yes1 enzyme (columns 1-2, 5-48; Millipore, Billerica, MA) are dispensed into Greiner, white solid-bottom 1536-well assay plates; columns 3 and 4 receive buffer without Yes1 as a control for maximum inhibition. Compounds (23 nL) are then transferred via Kalypsys pin tool equipped with 1536-pin array (10 nL slotted pins, V&P Scientific, San Diego, CA). […] Following addition of compound and a 20 minute incubation, 1 uL of substrate (ATP and poly-E4Y from Sigma-Aldrich, St. Louis, MO) is added, and the biochemical reaction is allowed to progress for 60 minutes at room temperature. The production of ADP is then quantified by the ADP-Glo Kit (Promega, Madison, WI). First, 2 uL of the first kit reagent is added, and the reaction is incubated for 45 minutes; then, 4 uL of the second kit reagent are added and the reaction is incubated for 30 minutes at which time the luminescence is read on a Viewlux plate reader (Perkin-Elmer, Waltham, MA). The final concentration of reagents in the reaction are 4 nM Yes1, 0.1 mM ATP, 100 uM EGTA, 10 mM MgCl2, 0.3 mg/mL poly(E4Y), 50 mM Tris pH 7.5, 1 mM DTT, 150 mM NaCl, 0.01% Brij-35, and 5% glycerol. Data are normalized to DMSO-treated control columns with (maximum signal) and without (minimum signal) enzyme.", "values": [
      {"smiles": "COc1ccc(C2CC(c3ccccc3)=NN2c2ccc(S(N)(=O)=O)cc2)cc1", "note": "(stereo unspecified)", "Potency": "inactive"},
      {"smiles": "CO[C@H]1C=CC=C(C)C(=O)NC2=CC(=O)C(NCCN(C)C)=C(C[C@@H](C)C[C@H](OC)[C@@H](O)[C@@H](C)C=C(C)[C@@H]1OC(N)=O)C2=O", "Potency": "inactive"},
      {"smiles": "OC[C@H]1O[C@@H](n2cnc3c2NC=NC[C@@H]3O)C[C@H]1O", "Potency": "21.8 µM (active)"},
      {"smiles": "O=C(Nc1cc(Cl)cc2c1[nH]c1cnccc12)c1cccnc1", "Potency": "inactive"},
      {"smiles": "O=c1cc(N2CCOCC2)oc2c(-c3cccc4c3sc3ccccc34)cccc12", "Potency": "inactive"},
      {"smiles": "O=C(Nc1ccccc1-c1cn2c(CN3CCNCC3)csc2n1)c1cnc2ccccc2n1", "Potency": "inactive"},
      {"smiles": "O=C(CCCCCCC(=O)Nc1ccccc1)NO", "Potency": "inactive"},
      {"smiles": "O=c1cc(CN2CCOCC2)occ1OCCCCCSc1ccnc2cc(C(F)(F)F)ccc12", "Potency": "inactive"},
      {"smiles": "CC(C)(C)c1cc(C(=O)O)c(NC(=O)Nc2ccc3[nH]ncc3c2)s1", "Potency": "inactive"},
      {"smiles": "CC1=C(/C=C/C(C)=C/C=C/C(C)=C/C(=O)Nc2ccc(O)cc2)C(C)(C)CCC1", "Potency": "inactive"},
      {"smiles": "Clc1ccc(-c2nc3sccn3c2C=NOCc2ccc(Cl)c(Cl)c2)cc1", "Potency": "inactive"},
      {"smiles": "c1ccc2c(-c3cnn4cc(-c5ccc(N6CCNCC6)cc5)cnc34)ccnc2c1", "Potency": "0.137 µM (active)"},
      {"smiles": "CC(=O)N(C)C1(c2ccccc2)CCN(CCC[C@]2(c3ccc(Cl)c(Cl)c3)CCCN(C(=O)c3ccccc3)C2)CC1", "Potency": "inactive"},
      {"smiles": "CCOC(CN1C(=O)[C@](CC(=O)Nc2ccc(C)cc2)(NC(=O)Nc2ccc(C)cc2)c2ccccc21)OCC", "Potency": "inactive"},
      {"smiles": "O=C(O)CCC1CCC(c2cc(F)ccc2F)(S(=O)(=O)c2ccc(Cl)cc2)CC1", "note": "(stereo unspecified)", "Potency": "inactive"},
      {"smiles": "COc1cc2nc(-c3ccc(N4CCN(C)CC4)cc3)nc(NCCN3CCOCC3)c2cc1OC", "Potency": "inactive"},
      {"smiles": "O=C(N[C@@H](c1ccccc1)[C@@H]1CCCCN1)c1cccc(C(F)(F)F)c1Cl", "Potency": "inactive"},
      {"smiles": "Cc1nc(N)sc1-c1ccnc(Nc2ccc(N3CCOCC3)cc2)n1", "Potency": "0.308 µM (active)"},
      {"smiles": "O=C(O)c1ccc(-c2cc3cccnc3c(-c3ccc4nonc4c3)n2)cc1", "Potency": "inactive"},
      {"smiles": "CC(C)C(=O)Nc1ncc(-c2cc(C(F)F)nn2-c2c(Cl)cccc2Cl)s1", "Potency": "27.4 µM (active)"},
      {"smiles": "CC/C(=C(\\c1ccccc1)c1ccc(OCCN(C)C)cc1)c1ccccc1", "Potency": "inactive"},
      {"smiles": "CO[C@H]1C[C@@H]2CC[C@@H](C)[C@@](O)(O2)C(=O)C(=O)N2CCCC[C@@H]2C(=O)O[C@H]([C@H](C)C[C@@H]2CC[C@H](OCCO)[C@H](OC)C2)CC(=O)[C@H](C)C=C(C)[C@@H](O)[C@@H](OC)C(=O)[C@H](C)C[C@H](C)C=CC=CC=C1C", "Potency": "inactive"},
      {"smiles": "CC(C)(C)COc1ccc(-n2cc(C(=O)O)cn2)cc1C#N", "Potency": "inactive"},
      {"smiles": "O=C1C(Cl)=C(NCCN2CCOCC2)C(=O)c2ncccc21", "Potency": "6.88 µM (active)"},
      {"smiles": "CC(C)[C@H](CO)Nc1nc(Nc2ccc(C(=O)O)c(Cl)c2)c2ncn(C(C)C)c2n1", "Potency": "0.0194 µM (active)"},
      {"smiles": "CCOc1ccc(Nc2nc(-c3c(C)nc4ccccn34)cs2)cc1", "Potency": "inactive"},
      {"smiles": "CN(C)Cc1ccc(-c2nc3cccc4c3n2CCNC4=O)cc1", "Potency": "13.7 µM (active)"},
      {"smiles": "COc1cc2ncnc(-n3nc(-c4ccccn4)nc3N)c2cc1OC", "Potency": "2.74 µM (active)"},
      {"smiles": "CC(C)(C(=O)NCC(F)(F)C(F)(F)F)C(=O)N[C@@H]1C(=O)Nc2ccccc2-c2ccccc21", "Potency": "inactive"},
      {"smiles": "COc1cccc2c1CCCC2CCCN1CCN(C2CCCCC2)CC1", "note": "(stereo unspecified)", "Potency": "inactive"},
      {"smiles": "Cn1cc(C=C2C(=O)Nc3cccnc32)c2ccccc21", "Potency": "0.519 µM (active)"}
    ]}
  ]
}
